ERK EGF inh: EGF-driven ERK pathway inhibition. HEK293-V1b, EGF-stimulated phospho-ERK AlphaScreen. Potency, µM (highest dose often 11.5 µM), inactives show at the top dose activity change, negative = inhibition, most hits filed as inhibitors. 130,000 compounds, 0.41% hits;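 also: plate controls were stimulated vehicle wells for no effect and unstimulated vehicle basal for full effect; nearly all actives have a fitted effect of over 55% in size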
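In this qHTS, HEK293 cells with stable type-1 vasopressin (V1b) receptor were exposed to compound at 37C for 30 min, stimulated 5 min with EGF at 25 nM, lysed, and probed for phospho-ERK by AlphaScreen.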
IMPase Li cell: IMPase inhibition in cells with lithium potentiation; 210,000 compounds, 0.35% hits; Potency, µM (doses to about 59.4 µM), for the others: at the top dose activity, negative = IMPase inhibition, most hits filed as inhibitors; CHO-M1 cells, IP1 TR-FRET (IP-One), carbachol + lithium;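 also: IP1 builds up when IMPase is blocked and the TR-FRET signal falls; plate controls were basal vehicle for no effect and high inhibitor control for full effect; nearly all actives have a fitted effect of over 50% in size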
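Lithium-sensitised IP1 accumulation assay; M1-expressing CHO cells treated 30 min at 37C with compound. Competitive antibody detection by time-resolved FRET followed a 10 min room-temperature lysis step.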
NPSR antagonist: antagonists of human neuropeptide S receptor cAMP signaling | Potency, µM (doses to about 38.3 µM), for the others: at the highest dose activity change, negative = inhibition, most hits filed as inhibitors | CHO-NPSR cells, cAMP TR-FRET, antagonist mode | 220,000 compounds, 1% hits | Q6W5P4; also: nearly all actives have a fitted effect of over 50% in size
Target sequence (Q6W5P4 whole entry, looked up): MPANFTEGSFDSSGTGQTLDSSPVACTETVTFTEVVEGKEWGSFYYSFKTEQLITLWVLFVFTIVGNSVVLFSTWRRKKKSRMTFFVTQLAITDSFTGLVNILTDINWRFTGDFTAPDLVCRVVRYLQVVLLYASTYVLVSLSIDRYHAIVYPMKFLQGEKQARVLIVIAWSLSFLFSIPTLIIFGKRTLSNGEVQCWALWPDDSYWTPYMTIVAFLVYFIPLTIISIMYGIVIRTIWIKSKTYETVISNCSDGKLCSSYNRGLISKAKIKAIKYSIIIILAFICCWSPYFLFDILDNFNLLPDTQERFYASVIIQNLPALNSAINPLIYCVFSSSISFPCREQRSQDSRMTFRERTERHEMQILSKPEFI
An asterisk follows results filed as active; ? = inconclusive; . = not tested or not shown; [ ] = another dose, or the depositor's remark. This is one part of a sample in which hits are shown more often than they occur. Calls follow the shape of the dose curve; as a rule, active = well fitted curve in the direction sought with a large enough effect; inconclusive = small, poorly fitted or top-dose-only effect, or another doubt; inactive = no such curve, though single readings can be large; an effect the other way counts as inactive or inconclusive. Unless noted, % is scaled to controls: 0 for no effect and ±100 for the full control effect; potency is read from the fitted curve at half-maximal effect.

SMILES	ERK EGF inh	IMPase Li cell	NPSR antagonist
COc1ccc2c(c1)oc(=O)c1ccccc12	-12%[57.5 µM]	.	-15%
CCCn1c(-c2ccc(F)cc2)nc2c(N3CCCN(Cc4ccccc4)CC3)nc(C)nc21	0%	4%	.
COc1ccccc1-c1nccc(NCc2cnc(C)cn2)n1	15%	-5%	.
COc1ccc(NC(=O)/C(Cl)=C(/Cl)S(=O)(=O)Cc2ccc(C)cc2)cn1	.	3%[38.3 µM]	4µM*
COc1cc(OC)c2ccc(=O)oc2c1C(CCN1CCCC(C)C1)c1ccc(N(C)C)cc1 (stereo not drawn)	-20%[57.5 µM]	.	11%
CCOC(=O)[C@]1(CC(=O)O)CCCC1=O	.	-3%	.
COC(=O)C(C(=O)OC)[C@@H]1O[C@@]23COC=C[C@]2(C)[C@H]3c2ccccc21	4%	2%	.
Cc1ncn(-c2ccccc2O)c1C	.	-10%	.
Cc1nc(NC(=O)c2ccc(F)cc2)sc1C(=O)Nc1ccc2c(c1)CCC2	.	22µM*	-12%[46.1 µM]
CN1/C(=C\C=O)C(C)(C)c2ccccc21	3%	1%	9%
O=C(O)C1CCN(c2nc(-c3ccccc3)nc3c2oc2ccccc23)CC1	.	.	-15%[46.1 µM]
CC(=O)OCC(=O)[C@@]1(O)CCC2C3CCC4=CC(=O)C=CC4(C)C3C(O)C[C@]21C (stereo partly drawn)	13%	6%	.
N#CC1=C(N)C(C#N)(C#N)C(c2ccncc2)C2CN(C(=O)OCc3ccccc3)CC=C12 (stereo not drawn)	-12%	19%	4µM*
CC1=NN(c2ccccc2)C(=O)/C1=C/c1ccc[nH]1	18µM*	5%	-6%
CC(=O)Nc1ccc(O)c(-c2nc3ccccc3s2)c1	-9%	-4%	10%
CCC(O)OC(O)CC (stereo not drawn)	.	-9%	.
Cn1c(=O)c2[nH]c(/N=N\N3CCN(CCO)CC3)nc2n(C)c1=O	.	1%	.
Cc1cc(C)n2nc(SCC(=O)Nc3ccccc3)nc2n1	-4%	-4%	17%
CCOc1ccc(NC(=O)Nc2cc(C(C)C)ccc2C)cc1	-7%[57.5 µM]	.	-42%
c1ccc(-c2cc3c(ccc4nonc43)nn2)cc1	.	-7%[38.3 µM]	12%[46.1 µM]
COc1ccc(-c2nc(N)c3ncn([C@H]4O[C@@H](CO)[C@@H](O)[C@@H]4O)c3n2)cc1	.	-7%	.
COC(=O)c1sccc1NC(=O)C1CCCCC1C(=O)O (stereo not drawn)	-9%	.	14%
Cc1cccc(CNc2ncncc2-c2ccc(C(=O)N(C)C)cc2)c1	.	6%	.
N#C[C@@H](N=Nc1ccccc1C(=O)O)C(N)=O	.	2%	.
N#CC1=C(N)C(C#N)(C#N)[C@H](c2cccnc2)[C@H]2CN(C(=O)OCc3ccccc3)CC=C12	-23%	2%	-38%
SMILES	ERK EGF inh	IMPase Li cell	NPSR antagonist
O=C(O)c1ccc(N2C(=O)/C(=C\c3ccccc3)N=C2c2ccccc2)cc1	-7%[57.5 µM]	.	6.3µM*
COc1ccc(C2CC(=O)Oc3c(C(CCN4CCN(c5ccccc5)CC4)c4ccc(N(C)C)cc4)c(OC)cc(OC)c32)cc1 (stereo not drawn)	16µM*	.	9%
CN(C)Cc1ccccc1-c1cc(Nc2ccccc2)ncn1	25%	3%	.
O=c1cnc2cnc(Oc3ccccc3)nc2n1CCc1ccccc1	-3%	8%	.
O=C(O)c1cccc(NC(=S)NC(NC(=O)c2cccc([N+](=O)[O-])c2)C(Cl)(Cl)Cl)c1 (stereo not drawn)	?	.	-4%
N#CCc1ccc(NC(=O)/C=C/c2ccc([N+](=O)[O-])o2)cc1	-1%	17%	6.3µM*
CCCCC/C=C\C/C=C\CCCCCCCC(=O)NCC(=O)O	6%	1%	.
CCCCCCCCCCCCCCCC(=O)OC(CC(=O)O)C[N+](C)(C)C (stereo not drawn)	?	29%	?
CN1/C(=C\C(=O)c2cccnc2)C(C)(C)c2ccccc21	3%	-5%	11%
COc1ccc(N2CCC(CNC(=S)Nc3cccc(C)c3)C2)cc1 (stereo not drawn)	?	5%	-23%
COc1cccc(-c2cncnc2NCc2cccs2)c1	.	24%	.
COc1cccc(N2CCN(c3ncnc4c3[nH]c3ccccc34)CC2C)c1 (stereo not drawn)	14µM*	10%	10µM*
COCCCn1c(=S)[nH]c2sc3c(c2c1=O)CCCS3	8%	?	7.9µM*
O=c1[nH]n2c(=O)c3c([nH]c2c1N=Nc1cccc(C(F)(F)F)c1)CCCC3	3%	7%	13µM*
Cc1ccc(Sc2ccc(CN3CCCCC3)cc2[N+](=O)[O-])cc1	10µM*	15%	?
CSc1nnc(NC(=O)CCc2ccccc2)s1	.	28µM*	-9%[46.1 µM]
Cc1cccc(/C=C/C(=O)c2cc(Br)ccc(=O)c2O)c1	.	17%[38.3 µM]	10µM*
Nc1c2ccccc2nc2ccccc12	10%	4%	26%
COC(=O)c1cc(=O)n(CCc2ccc(OC)cc2)c(=Nc2ccc(F)c(Cl)c2)s1	.	24%[38.3 µM]	-10%[46.1 µM]
O=C(Nc1ccccc1Cl)Nc1ccccc1Cl	-10%[57.5 µM]	.	2%
S=c1[nH]nc(-c2cc3c(s2)-c2ccccc2CC3)o1	.	?	10µM*
COc1cc2cc3c4c(cc(OC)c(OC)c4c2cc1OC)CCN3C	-16%	54%	.
Cc1ccc(-c2csc(=Nc3cccnc3)n2CCCn2ccnc2)cc1C	28µM*	13%	-4%
O=C(c1ccc(Cl)cc1)C1CCCN(Cc2cnn(-c3ccccc3)c2)C1 (stereo not drawn)	28µM*	16%	44%
CS(=O)(=O)CCCCN=C=S	22%	-7%	.
SMILES	ERK EGF inh	IMPase Li cell	NPSR antagonist
C[C@@H]1CC=C[C@H]2[C@H]1C(=O)N(Cc1ccccc1)[C@H]2c1ccc2ccccc2c1Br	-2%[57.5 µM]	.	10µM*
CCOC(=O)Cn1c(CN2CCN(C(c3ccccc3)c3ccccc3)CC2)nc2c1c(=O)n(C)c(=O)n2C	.	35%[38.3 µM]	16µM*
O=C(Nc1nc(-c2cccs2)cs1)c1ccc(S(=O)(=O)N2CCCCC2)cc1	.	7%[38.3 µM]	7%[46.1 µM]
CCN1CCN(Cc2c(O)ccc3c2O/C(=C\c2ccc(C)cc2)C3=O)CC1	-3%	2%	10µM*
COC1=C(Nc2ccc(C)cc2)C(=O)c2ccccc2C1=O	11µM*	30%	-30%
C=C1C[C@@]23C[C@]1(O)CC[C@@H]2[C@]12C=C[C@@H](O)[C@](C)(C(=O)O1)[C@H]2[C@H]3C(=O)O	-7%[25.7 µM]	-6%	.
CC(C)[C@H]1COC(c2cc(Cl)cc(Cl)c2)=N1	.	2%	.
CS(=O)(=O)N1CCC2(CCN(c3ccccn3)CC2)CC1	-5%	14%	.
CC=O	.	9%	.
CCCCC/C=C\C/C=C\C/C=C\C/C=C\CCCC(=O)O[C@@H](CO)COC(=O)CCCCCCCCCCCCCCCCC	13%	2%	.
CCOC(=O)Oc1c(OC)cc(C(=O)O[C@H]2C[C@H]3CN4CCc5c([nH]c6cc(OC)ccc56)[C@@H]4C[C@H]3[C@@H](C(=O)OC)[C@@H]2OC)cc1OC	11%[25.7 µM]	0%	.
CN(C)c1ccc(-n2cccc2/C=C/[N+](=O)[O-])cc1	?	13%	7.9µM*
COc1ccc2c(c1)c(CCN1C(=O)c3ccccc3C1=O)cn2C(=O)c1ccco1	.	8.9µM*	?

Source: PubChem
